Out of some 65,000 compounds screened, about 2,100 (3.2%) showed an effect of 50% or more. The median lay at about -52%. The sample as a whole holds a higher share of strong results than the screen did.

This experiment deals with Plasmodium falciparum. The experiment in a line: Screen against P. falciparum Asexual Blood Stage (ABS), at 5uM. The following applies: tested at 5 uM. The format is functional, Dd2.
For the compound `CC(NCCCN1CCCC1=O)c1ccc(F)cc1N(C)C` (stereo not given), the INHIBITION came out at -24.45%. Turning to `CCN(CC)S(=O)(=O)N1C[C@@H](O)[C@H](Oc2cccc(F)c2)C1`, the INHIBITION is -6.79%.

`O=C(C1CCC1)N1CCC(C2CCN(Cc3ccc(Cl)cc3)C2)CC1` (stereo not given): the INHIBITION is recorded as 65.6%. As for `CCCn1ncc(CN2C[C@@H]3CCCN3C[C@@H]2Cc2ccccc2)c1C`, the figure is 63.8%; as for `CCC[C@@H]1CN(C(=O)c2ccccc2C(C)=O)C[C@H]1N(C)C`, -112%. As for `COCC(=O)N1CCCn2c(CN3CCCC3)nnc2C1`, the figure is -108%; as for `CC(C)c1cnc(CN(C)C2CCN(CCc3cnn(C)c3)C2)o1` (stereo not given), -112%.

Consider `CNC(=O)CN1CCOCC2(CCCN(Cc3ccoc3)C2)C1` (stereo not given), for which the INHIBITION is 33.7%. As for `Fc1cccc(F)c1Cn1c(C2CCCNC2)cc2cccnc21` (stereo not given), the INHIBITION was found to be 66.1%. As for `CC(NC(=O)CSCC(N)=O)c1ccc(Oc2ccccc2)cc1` (stereo not given), the INHIBITION is -25.1%. With `c1ccc(-n2nnnc2CNCC2CCCN2c2cccnn2)cc1` (stereo not given), the INHIBITION is -59.9%. In the case of `COCCN1CCN(Cc2c(C)noc2C)Cc2cccnc21`, the INHIBITION is listed as -19.1%. As for `NC1CCC(Nc2nccc(CCC(F)(F)F)n2)CC1` (stereo not given), the figure is 50.3%; as for `CC(C)OCCN1CCC(Nc2ncccn2)CC1`, -102%.

With `CN(C)c1ncc(CNC(=O)Nc2ccccc2F)n1C`, the INHIBITION is recorded as -31%. On to `CC1=N[C@@]2(CC[C@@H]3CN(Cc4ccc(C)cc4)C[C@@H]32)C(=O)N1CC1CC1`, for which the INHIBITION was determined as 30.2%. As for `COCC(c1cccc(C(F)(F)F)c1)N(C)C(=O)c1cnccn1` (stereo not given), the figure is 48.8%. As for `Cc1ccsc1CN(Cc1ccccn1)CC(C)C`, the figure is -56.9%. As for `COC1CCN(C(=O)CCn2cccn2)CC1`, the figure is 53.1%; as for `Cc1cc(Br)ccc1C(=O)NCCN1CCCCCC1`, 30.2%; as for `c1ccc(Oc2ccc(CNCC3CNc4ccnn4C3)cn2)cc1` (stereo not given), -12.8%. Consider `CC(C(=O)N1CCc2sccc2C1)N1CCC(N2CCCC2)CC1` (stereo not given), for which the INHIBITION turned out to be 53%. For `Cc1cccc(CN2C(=O)CC[C@@H]3[C@H]2CCN3Cc2ccc(F)cc2)n1`, the INHIBITION was -111%. For the compound `CCCN1CCC2(CC1)COc1ccccc1S(=O)(=O)N(CC1CC1)C2`, the INHIBITION was -32.6%. As for `CCCNC(c1ccc(F)cc1)c1cccnc1` (stereo not given), the figure is 35.6%; as for `Cc1ccc2c(c1)C(NCc1ccccn1)CC2` (stereo not given), 37.5%; as for `NC(=O)c1nc2c(s1)CCN(C(=O)Nc1cccc(Cl)c1)CC2`, -91.8%. As for `CSc1ccc(CN2C[C@@H]3CC[C@@](O)(c4ccc(C)cn4)[C@@H]3C2)cc1`, the figure is 57.5%.

For the compound `COCCNC(=O)c1ccc2c(=O)n3c(nc2c1)CCCC3`, the INHIBITION is listed as -68%. As for `Cc1nc(N2CCCC2)nc2c1CN(C(=O)N(C)C)CC2`, the figure is -67.8%. As for `COc1ccc(CNC(C)c2cccc(Br)c2)c(OC)c1OC` (stereo not given), the figure is 67.1%; as for `O=C(NCCNc1cncc(Br)c1)c1ccc(O)cc1`, 52.2%; as for `CNc1nc(CNC(=O)Nc2cccc(CSC)c2)cs1`, 28.7%.

On to `O=c1[nH]c(N2CC(O)C2)nc2c1cnn2-c1ccccc1`, for which the INHIBITION was -202%.

`Cc1cc2[nH]c(=O)oc2cc1S(=O)(=O)N1C[C@@H](N(C)C)[C@H](C(C)C)C1`: the INHIBITION is -101%. In the case of `Cn1cc(CN2CCOC3(CCCN(c4cccc(F)c4)C3)C2)cn1` (stereo not given), the INHIBITION is -5.32%. As to `COc1cccc(CC(=O)N2CCC3(CC2)OCCCC3O)c1OC` (stereo not given), the INHIBITION is given as -112%. For `Cn1ccnc1C(NCc1ccccc1)c1ccc(F)cc1` (stereo not given), the INHIBITION is -60.5%. As for `CCS(=O)(=O)CC(=O)NCC1(c2c(F)cccc2F)CCCC1`, the figure is -90.7%. As to `c1cnc(N2CCC3(CCN(CC4CCOCC4)CC3)C2)nc1`, the INHIBITION is on record as -30.1%. Turning to `COc1ccc(CN2C[C@@H]3OCCN(CCN4CCCC4)[C@@H]3C2)cc1`, the INHIBITION turned out to be 64%. As for `COc1ccc(CNC2CCN(c3ccccc3)C2)cc1O` (stereo not given), the figure is 40.9%.

For `CC(C)(C)n1ncc2c1CCCC2NCc1ccc2ncccc2c1` (stereo not given), the INHIBITION worked out at -1.42%. `CN(Cc1ccco1)[C@@H]1CN(Cc2cccnc2)C[C@@H]2CCCO[C@@H]21`: the INHIBITION is given as 29.1%. As for `O=C(CN1C=Nc2ccccc2S1(=O)=O)NCCCc1ccccc1`, the figure is -115%; as for `c1ccc(COc2ccccc2CNC2CCc3ncnn3C2)cc1` (stereo not given), 69.4%. As for `CC(O)CNCc1ccc(OCc2ccc3c(c2)OCCO3)cc1` (stereo not given), the figure is -169%; as for `COCC(=O)NCc1cnc(C)nc1-c1cn(C)c2ccc(OC)cc12`, -88.7%. As to `CCC(Nc1ccc(CCN2CCCCC2)cc1)C(N)=O` (stereo not given), the INHIBITION amounted to 1.58%. Turning to `Fc1ccc(CN2C[C@@H]3OCCN(CC4CCCO4)[C@@H]3C2)cc1` (stereo not given in full), the INHIBITION is -2.84%.

For `O=C(CCn1cccn1)N1CCN(CC(F)F)CC1`, the INHIBITION is on record as -177%. As for `Cc1cc(C)cc(CN2C[C@@H]3OCCN(CC(=O)N(C)C)[C@@H]3C2)c1`, the figure is -93.1%. Consider `Cc1nn(C)cc1CN1CCN(CC2(c3ccccc3)CC2)CC1`, for which the INHIBITION is 67.2%. In the case of `O=C(NC1CC1)[C@@H]1CCO[C@@H]2CCN(Cc3ccsc3)C[C@H]21`, the INHIBITION is -48.8%. As for `Fc1ccc(CN2CCOCC3(CCN(Cc4nccs4)C3)C2)cc1` (stereo not given), the figure is 0.38%.

The values above are taken from ChEMBL document CHEMBL4513216, “Probing the Open Global Health Chemical Diversity Library for Multistage-Active Starting Points for Next-Generation Antimalarials” (ACS Infect Dis, 2020).
